# Screening data: PubChem BioAssay, National Center for Advancing Translational Sciences (NCATS)
# Tau fluor counter – counter-screen for tau fibril formation inhibitors | AID 1463 | Potency, µM (doses to about 57.7 µM), for inactives: at the top dose activity change, negative = decrease | 280,000 tested, 0.93% active | tau K18 P301L Alexa594 fluorescence, heparin fibrillization; further: nearly all actives have a fitted effect of over 55% in size
#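 Human tau K18 P301L (15 uM unlabeled, 0.24 uM Alexa 594-labeled) in 100 mM sodium acetate pH 7 with 20 uM heparin, 6 hr at 37 C. ThT 30 uM added, 1 hr ambient; Alexa 594 FP and total fluorescence read at 555/632 nm.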
# TRb SRC2 PPI – TRbeta-SRC2 interaction inhibition | P10828 | TRbeta-SRC2 peptide binding, fluorescence polarization; receptor liganded with 1 µM T3 | Potency, µM (doses to about 106 µM), for inactives: at the highest dose activity change, negative = inhibition, usual class: inhibitors | 280,000 tested, 0.065% active | AID 1469;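 further: plate controls were bound peptide for no effect and peptide without receptor for full effect; nearly all actives have a fitted effect of over 50% in size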
# Target sequence (P10828 whole entry, looked up): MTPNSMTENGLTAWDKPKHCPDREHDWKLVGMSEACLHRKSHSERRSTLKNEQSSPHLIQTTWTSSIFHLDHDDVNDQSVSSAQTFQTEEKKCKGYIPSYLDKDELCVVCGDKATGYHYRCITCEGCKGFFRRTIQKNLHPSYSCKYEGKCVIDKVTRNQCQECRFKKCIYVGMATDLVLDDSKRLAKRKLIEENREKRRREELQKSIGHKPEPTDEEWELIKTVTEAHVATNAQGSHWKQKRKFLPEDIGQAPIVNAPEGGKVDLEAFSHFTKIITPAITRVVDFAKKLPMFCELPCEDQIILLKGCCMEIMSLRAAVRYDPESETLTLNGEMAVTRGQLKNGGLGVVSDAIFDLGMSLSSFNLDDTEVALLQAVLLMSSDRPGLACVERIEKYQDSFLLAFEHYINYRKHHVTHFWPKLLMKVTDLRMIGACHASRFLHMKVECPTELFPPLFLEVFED
#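 Polarization signal, normalized between peptide-alone and full complex controls, measured compound effects on T3-liganded human TRb LBD (0.6 uM) binding 20 nM Texas Red SRC2 peptide after 5 hr.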
# Tau fibril ThT – blocks human tau fibril formation measured by thioflavin T. 270,000 tested, 2.1% active. Potency, µM (top dose mostly 57.4 µM), without a hit: top-dose activity, negative = inhibition, usual class: inhibitors. recombinant tau K18 P301L, heparin-induced fibrillization, ThT fluorescence. P10636. AID 1460; further: nearly all actives have a fitted effect of over 55% in size
# Target sequence (P10636 561-689 P618L limits assumed): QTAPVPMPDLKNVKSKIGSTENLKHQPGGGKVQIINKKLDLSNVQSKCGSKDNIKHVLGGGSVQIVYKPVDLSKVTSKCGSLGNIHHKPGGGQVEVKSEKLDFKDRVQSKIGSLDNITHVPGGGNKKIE
#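 Fibril formation assay: tau K18 P301L at 15 uM with trace Alexa 594 label, heparin inducer 20 uM, pH 7 sodium acetate buffer, 37 C for 6 hr; endpoint ThT signal.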
# TR SRC2 fluor cs – counter-screen for TRb-SRC2 inhibitors: fluorescence interference; TRb/SRC2 Texas Red total fluorescence interference; AID 1479; 280,000 tested, 0.29% active; Potency, µM (series often up to 106 µM), for the others: top-dose fluorescence change, negative = quenching; active means well fitted curve in either direction with a large enough effect; inconclusive means small, poorly fitted or top-dose-only effect
#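 Flags fluorescent or light-absorbing compounds by total fluorescence, S + 2P, at 555 nm excitation and 632 nm emission. Mixture: 20 nM Texas Red SRC2 peptide, 0.6 uM human TRb LBD, 1 uM T3, 5% DMSO; compound exposure 5 h at ambient temperature.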
# Tau FP inhib – tau fibrillization inhibition (FP) | P10636 | K18 P301L tau heparin fibrillization, Alexa594 FP, 6 h | Potency, µM (top dose mostly 57.7 µM), for the others: at the top dose activity, negative = inhibition, actives largely listed as inhibitors | 280,000 tested, 0.39% active; further: nearly all actives have a fitted effect of over 55% in size
#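 Steps: dispense K18 P301L tau (15 uM plus 0.24 uM Alexa 594 tracer, final) in pH 7 sodium acetate; add compound; add heparin (20 uM final); incubate 6 hr, 37 C; add ThT (30 uM final); after 1 hr ambient, read FP.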
# RGS12 GoLoco inh – inhibitors of human Gai1-RGS12 GoLoco interaction (red fluorophore); Gai1:RGS12 GoLoco peptide FP, rhodamine, 10 min; 230,000 tested, 0.44% active; Potency, µM (highest dose often 61.6 µM), for the others: top-dose activity, negative = inhibition, most hits filed as inhibitors; P63096; active means well fitted inhibition curve with a large enough effect, not every such curve was filed as active; inactive means no such curve, though single readings can be large or run the other way; further: nearly all actives have a fitted effect of over 30% in size
# Starred values were filed as active, the others as inactive; ? = inconclusive; / = not tested or not shown; [ ] = dose if it differs, or a comment. A selection: hits, their analogues and other compounds. The true share with any hit is near 3.2%. Unless noted, the call rests on the fitted dose curve; in most records, active means well fitted curve in the direction sought with a large enough effect; inconclusive means small, poorly fitted or top-dose-only effect, or another doubt; inactive means no such curve, though single readings can be large; an effect the other way counts as inactive or inconclusive. Unless noted, on the % scale 0 is the no-effect control and ±100 the full control effect; potency means the concentration at half of the fitted maximal effect.
SMILES,Tau fluor counter,TRb SRC2 PPI,Tau fibril ThT,TR SRC2 fluor cs,Tau FP inhib,RGS12 GoLoco inh
CC(=O)c1ccc(NC(=S)NC(C)c2ccc(Cl)cc2Cl)cc1 (stereo not drawn),14µM*[quencher],-4%,9%,-1%,32µM*,12%
NCCC[C@@H](CC(=O)N[C@@H]1CCCC[C@H]1C(=O)N[C@H](CC(=O)N[C@@H](CCC(=O)O)CC(=O)O)Cc1ccccc1)NC(=O)C[C@H](Cc1ccccc1)NC(=O)[C@@H]1CCCC[C@H]1N,-1%,-2%,-1%,-1%,-3%,1%
O=C1C(c2cc(=O)c3ccccc3[nH]2)=C(O)c2ccccc21,-10%,15%,4.5µM*,-26%,10%,12%
O=C(O)c1cccc(NS(=O)(=O)c2ccc3c(c2)C(=O)c2ccccc2C3=O)c1,-18%,0%,?,-9%,13%,3%
CN(c1ccc(O)cc1)c1nc(-c2cccs2)cs1,5%[2.34 µM],1%,-2%,-2%,4%[2.34 µM],-2%
COc1ccc(-c2nc3sc(CCNS(=O)(=O)c4ccccc4)c(C)n3n2)cc1,-11%,-7%,-7%,0%,?,/
N#CC1=C(S)N=C(N)C(c2nc(-c3ccccc3)cs2)C12CCCC2 (stereo not drawn),?,-19%,28µM*,0%,?,28%
CC1(C)c2ccccc2N2CC(=O)N(CC(N)=O)C21C (stereo not drawn),32µM*[fluorescent],?,?,50µM*[fluorescent],?,162%
Cc1cccc(N2CC(C)Cn3c2nc2c3c(=O)n(CC(=O)O)c(=O)n2C)c1 (stereo not drawn),-19%,0%,-13%,10µM*[quencher],2%,/
CNc1nc(-c2ccc(C(=O)N(C)C)cc2)nc2ccccc12,/,/,/,/,/,11%
Cc1cc(C)c(NC(=O)Nc2sc3nc4n(c(=O)c3c2C)CCC(C)CC4)c(C)c1 (stereo not drawn),?,2%,6%,?,?,/
CCN(CCNC(=O)c1ccc(CSc2nc3ccncc3[nH]2)cc1)c1ccccc1,25µM*[quencher],4%,?,-6%,1%,21%
O=C1CC(c2nc3ccccc3[nH]2)CN1c1cccc(Cl)c1 (stereo not drawn),-2%,-2%,10%,0%,-4%,/
O=C(O)CC/C(=N\Nc1ccc(S(=O)(=O)N2CCCC2)cc1[N+](=O)[O-])c1cccs1,-17%,-7%,32µM*,-8%,8%,-5%
COc1cccc(-c2nnc3n2N=C(c2c(OC)cccc2OC)CS3)c1OC,/,4%,/,-2%,/,/
CCCCC1=CC2=C(OC(C)=O)C(=O)C(C)(OC(=O)CC)C(=O)C2=CO1 (stereo not drawn),-16%,5%,?,0%,?,9%
S=c1[nH]c(-c2ccccc2)cn1/N=C/c1ccccc1Br,-22%,-7%,?,-2%,16%,0%
CCn1c(CN2CCC(C)CC2)nc2cc(NC(=O)COc3ccc(Cl)c(C)c3)ccc21,-3%,-7%,1%,4%,-7%,/
c1coc(-c2nc3ccccc3nc2-c2ccco2)c1,?,4%,16µM*,-29%,?,-13%
Cc1ccc(OC(=O)c2snnc2C)cc1C,-27%,-7%,?,9%,-5%,/
O=C1C[C@@H](O)[C@@H](O)[C@@H]2[C@H]3C(=O)N(c4ccc(F)cc4F)C(=O)[C@@H]3CC[C@H]12,-3%[11.6 µM],0%[11.2 µM],0%[11.5 µM],-6%[11.2 µM],-10%[11.6 µM],/
COc1ccc(Nc2cc(C)c3c(O)cccc3n2)cc1,?,4%,/,-1%,?,8%
C=CCN1C(=O)/C(=C2\SC(N3CCOCC3)=NC2=O)c2cc(Br)ccc21,-27%,-12%,16µM*,-3%,9%,0%
COc1cc(/C=C2\SC(c3ccc(C)cc3)=NC2=O)ccc1O,?,-2%,14µM*,-6%,?,87%
CCc1cc(C(=O)O)c(NC(=O)/C=C/c2ccc(OC)cc2)s1,?,8%,13µM*,-9%,-2%,-1%
SMILES,Tau fluor counter,TRb SRC2 PPI,Tau fibril ThT,TR SRC2 fluor cs,Tau FP inhib,RGS12 GoLoco inh
CC(=O)Nc1ccc(S(=O)(=O)N2CCc3nc(-c4ccccc4)c4c(c3C2)CO[C@@H](C)C4)cc1,-8%[11.6 µM],-3%[11.2 µM],0%[11.5 µM],-6%[11.2 µM],-5%[11.6 µM],3%[14.2 µM]
COc1ccccc1/C=C1\S/C(=N/NC(=O)c2cccc(Br)c2)NC1=O,?,11%,13µM*,-9%,1%,12%
CCCN1CCCC(c2cccc(S(C)(=O)=O)c2)C1 (stereo not drawn),/,2%,/,2%,/,/
CCOC(=O)C1=C(C)N=c2s/c(=C\c3cccn3C)c(=O)n2C1c1cccc(OC)c1OC (stereo not drawn),-21%,8%,?,1%,-7%,-2%
Cc1cc(O)c(C(C)C)cc1N=Nc1ccccc1C(=O)O,-23%,4%,6.3µM*,-8%,-2%,76%
COc1cc(OC)c(C(=O)/C=C/c2ccccc2)c(O)c1O,-28%,-3%,13µM*,-5%,5%,6%
Cc1c(C(=O)Nc2ccccc2)sc2nc(-c3cc4ccccc4oc3=O)[nH]c(=O)c12,2%,-2%,4%,282µM*[quencher],-4%,/
COc1ccc(OC)c(/C=C(\C#N)c2nc(-c3ccc(F)cc3)cs2)c1,-29%,2%,-9%,-8%,?,/
CCC1(c2ccc(O)cc2)NC(=O)NC1=O (stereo not drawn),/,-5%,/,-1%,/,/
CCc1cccc2c3c([nH]c12)[C@@](CC)(CC(=O)O)OCC3,/,-1%,/,-1%,/,4%[21.6 µM]
Cc1cc(C)c(NS(=O)(=O)c2ccc(-c3cnc(C4CC4)o3)cc2)c(C)c1,-23%,6%,-7%,-4%,1%,/
CCn1c(C)cc(=S)c2ccccc21,-29%,-2%,20µM*,1%,?,14%
O=C(Nc1ccc(F)cc1)Nc1csc2c1CCCC2,7.1µM*[quencher],4%,?,-1%,-16%,/
COC1=CC(=O)C(O)=C/C1=C\C=C\c1ccccc1,?,-6%,7.9µM*,-6%,16µM*,-8%
O=c1cc(-c2ccc(Cl)c(Cl)c2)[nH][nH]1,?,-14%,3.2µM*,-4%,?,10%
CC(=O)Nc1nc(-c2ccc3c(c2)CCO3)cs1,-5%,-6%,-17%,-6%,2%,11%
CCC(=O)Nc1nc(-c2ccc3c(c2)OCCO3)cs1,-8%,3%,?,-1%,8%,6%
Cc1nn(-c2ccccc2)c(N2CCCC2)c1/C=N/Nc1ccc(S(=O)(=O)Nc2ccccc2)cc1[N+](=O)[O-],3%,-9%,6%,1%,7%,-7%
Cc1ccc(C)c(NC(=O)CSc2ncc3c(n2)-c2cc(Cl)ccc2N(Cc2ccccc2F)S3(=O)=O)c1,-29%,0%,-4%,2%,?,/
